# The campaign covered roughly 360,000 compounds. About 3,000 (0.83%) were called active. The sample holds actives, similar compounds and a random draw of the others, so the mix is not that of the screen. A number with no mark means an inactive call. Rule as the data show it: active = inhibition above about 50%; inactive = the rest.
# Molecular target: DNA (cytosine-5)-methyltransferase 1 (Homo sapiens) (UniProt P26358)
# Experiment: human DNMT1 methyltransferase inhibitors, primary screen, biochemical, molecular beacon, fluorescence, HinP1I cleavage, uHTS (AID 588458)
# Details: at 10 µM, active compounds read high
# Sequence of DNA (cytosine-5)-methyltransferase 1 (Homo sapiens) (P26358 504-1616 limits assumed): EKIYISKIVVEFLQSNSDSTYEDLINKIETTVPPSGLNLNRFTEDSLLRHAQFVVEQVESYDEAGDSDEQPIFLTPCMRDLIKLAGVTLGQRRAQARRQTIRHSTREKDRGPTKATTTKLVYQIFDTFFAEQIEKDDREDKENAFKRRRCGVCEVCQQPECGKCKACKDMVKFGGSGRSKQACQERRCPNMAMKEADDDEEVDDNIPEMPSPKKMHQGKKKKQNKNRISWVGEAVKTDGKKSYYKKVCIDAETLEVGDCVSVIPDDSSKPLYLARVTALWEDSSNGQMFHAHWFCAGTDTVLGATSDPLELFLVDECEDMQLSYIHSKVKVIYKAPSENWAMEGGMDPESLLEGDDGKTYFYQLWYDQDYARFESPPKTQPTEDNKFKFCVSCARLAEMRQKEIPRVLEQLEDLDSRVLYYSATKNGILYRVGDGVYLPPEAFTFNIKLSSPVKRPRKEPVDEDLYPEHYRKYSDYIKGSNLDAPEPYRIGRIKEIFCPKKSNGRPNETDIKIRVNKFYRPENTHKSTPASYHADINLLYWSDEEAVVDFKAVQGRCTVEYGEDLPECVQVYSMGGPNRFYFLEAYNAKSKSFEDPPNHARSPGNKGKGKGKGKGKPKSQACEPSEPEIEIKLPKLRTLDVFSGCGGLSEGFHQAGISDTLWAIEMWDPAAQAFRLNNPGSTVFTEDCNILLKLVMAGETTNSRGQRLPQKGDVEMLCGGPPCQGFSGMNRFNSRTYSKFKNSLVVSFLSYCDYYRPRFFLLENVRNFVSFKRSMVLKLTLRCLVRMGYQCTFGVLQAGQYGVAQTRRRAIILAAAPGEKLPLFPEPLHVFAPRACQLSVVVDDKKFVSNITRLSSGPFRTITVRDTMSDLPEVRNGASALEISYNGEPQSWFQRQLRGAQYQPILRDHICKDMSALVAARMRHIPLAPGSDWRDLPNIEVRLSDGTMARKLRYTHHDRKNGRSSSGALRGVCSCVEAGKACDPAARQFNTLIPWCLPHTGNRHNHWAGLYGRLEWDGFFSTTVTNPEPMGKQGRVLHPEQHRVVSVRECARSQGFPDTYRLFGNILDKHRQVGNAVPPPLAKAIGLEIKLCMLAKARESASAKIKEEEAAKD
row,Compound,inhibition (reported as % activation of signal)
1,O=C(c1cccnc1)N(c1cc2sc(=O)oc2c2ccccc12)S(=O)(=O)c1ccccc1,-12.2%
2,NC(=O)COC(=O)c1ccc2c(c1)C(=O)N(Cc1ccco1)C2=O,1.59%
3,CS(=O)(=O)N(CC(=O)N1CCN(c2ccc(F)cc2)CC1)C1CCCCC1,0.1%
4,OC[C@H]1O[C@@H](c2nc(-c3nc(-c4ccc(F)cc4)no3)cs2)[C@H](O)[C@@H](O)[C@H]1O,0.63%
5,CC(C)Oc1ccc(S(=O)(=O)N2CCOCC2)cc1NC(=O)C1CCCC1,4.21%
6,C=CC1=C(C(=O)O)N2C(=O)[C@@H](NC(=O)/C(=N/OCC(=O)O)c3csc(N)n3)[C@H]2SC1,-43.7%
7,COC(=O)c1ccc(C(=O)NC2CC(C)(C)Cc3c2cnn3-c2ccc(F)cc2)nc1 (centres undefined),-1.04%
8,O=C(CCSCCc1ccccn1)Nc1nccs1,-3.62%
9,CN(Cc1ccccc1)C(=O)COC(=O)c1ccccc1Nc1ccccc1,-16.6%
10,CCc1nc2c(OCCOc3ccc(F)cc3)cccn2c1N(C)C(=O)c1ccccc1F,-4.23%
11,C=CC[C@@H](CC(=O)N[C@H](CO)Cc1ccccc1)C(=O)N[C@@H](COC(=O)[C@@H](CC=C)Cc1ccc(F)cc1)Cc1c[nH]c2ccccc12,63.8% (active)
12,CCN(C(=O)CSc1nc2ccccc2n1CC)C1CCS(=O)(=O)C1 (centres undefined),0.17%
13,Cc1ccc(-c2cc(C(=O)NCc3cn(C)nc3C)c3cc(Br)ccc3n2)cc1,54.2% (active)
14,C=CC1=C(C(=O)O)N2C(=O)[C@@H](NC(=O)/C(=N\OCC(=O)O)c3csc(N)n3)[C@H]2SC1,81.2% (active)
15,Nc1ncnc(Nc2cccc(Cl)c2Cl)n1,0.57%
16,Cc1noc(C)c1CSCC(=O)N(CCC(C)C)c1c(N)n(Cc2ccccc2)c(=O)[nH]c1=O,-0.4%
17,Cc1cccc(C)c1OCCN1CCOCC1,0.32%
18,O=c1c2cc([N+](=O)[O-])ccc2nc2n1CCC2,2.73%
19,CCC[C@@H]1C[C@@]1(CCC)[C@@H](NC(=O)c1ccccc1)c1ccc(C(=O)OC)cc1,-1.36%
20,CC(=O)Nc1ccccc1Sc1ccc2c3c(cccc13)C(=O)N(c1ccc(C)cc1)C2=O,73.9% (active)
21,Cc1ccc(OCC(=O)Nc2ccc(-c3nnc(-c4ccco4)o3)cc2)cc1,56% (active)
22,COC(=O)c1ccc(C(NC(=O)OCc2ccccc2)/C(F)=C/[C@@H](C)C(=O)O)cc1 (some centres undefined),2.04%
23,COc1cc(/C(=C/c2ccccc2)c2ccccc2)c2c(c1)oc1ccccc12,10.2%

row,Compound,inhibition (reported as % activation of signal)
1,O=C(Nc1nccs1)C1CCN(S(=O)(=O)c2ccc(Cl)c(C(F)(F)F)c2)CC1,-0.42%
2,O=S(=O)(c1cccc(-c2nnc(SC(F)F)n2-c2ccccc2)c1)N1CCCCC1,-1.8%
3,Cc1nc2sc(C(c3ccco3)N3CCC4(CC3)OCCO4)c(O)n2n1 (centres undefined),-3.42%
4,Cn1cccc1Cc1nnc(SCC(=O)NCc2ccc3c(c2)OCO3)n1CCc1ccccc1,6.75%
5,CC1(C(=O)NS(=O)(=O)c2ccccc2)CCN1C(=O)c1ccccc1 (centres undefined),-2.49%
6,c1ccc2cc3c(NCCN4CCOCC4)ccnc3cc2c1,54.4% (active)
7,CCc1cc(CNC(=O)CC2C(=O)NCCN2Cc2ccccc2C(F)(F)F)on1 (centres undefined),-2.03%
8,CC(=O)[C@@]12O[C@@H]1C[C@H]1[C@@H]3CC[C@H]4C[C@@H](O)CC[C@]4(C)[C@H]3CC[C@@]12C,1%
9,CCCn1nc(C(=O)NNC(=O)CCOc2ccccc2OCC)c2ccccc2c1=O,0.9%
10,COc1ccc(CNC(=O)C(NS(=O)(=O)c2cccc3nsnc23)C(C)C)cc1 (centres undefined),2.57%
11,CC(C)CCNC(=O)c1ccc2c(Cl)c3c(nc2c1)CCC3,-1.49%
12,CCCN1Cc2cccc(C(=O)NCc3ccccc3)c2C1=O,0.1%
13,NC(=O)C1CCCN(CC(=O)N2CCN(c3ccccc3)CC2)C1 (centres undefined),1.67%
14,O=C(Nc1ccc(C(=O)NCc2ccccc2Cl)cc1)C1=CSCCO1,-10.3%
15,CCc1nn(-c2cc(Oc3cccc4ccccc34)nc(-c3ccccc3)n2)c(N)c1C#N,56.2% (active)
16,Cc1ccc(S(=O)(=O)CCC(=O)OCC(=O)NCCc2ccc(S(N)(=O)=O)cc2)cc1,-1.16%
17,O=C(NCCc1cccc(F)c1)C1CC(O)CN1C(=O)Nc1ccccc1 (centres undefined),7.51%
18,Cc1ccccc1NC(=O)Cn1c(=O)n(CC2CCCO2)c(=O)c2ccccc21 (centres undefined),1.1%
19,CCCOc1ccc2c3c(c(=O)oc2c1OCCC)CCC3,5.15%
20,O=C(COc1ccc(/C=N/NC(=O)c2ccc(O)cc2)cc1)Nc1ccc([N+](=O)[O-])cc1,54% (active)
21,Cc1ccc(/C=C/C(=O)Nc2cc(S(=O)(=O)N3CCCCCC3)ccc2OCC(F)(F)F)o1,-10.7%
22,CCN(CC)P(=O)(C(NC(=O)OC)C(F)(F)C(F)(F)C(F)(F)C(F)F)N(CC)CC (centres undefined),0.14%
23,COC(=O)C1=C(C)NC(=S)NC1c1ccc(OCC(=O)N2CC(C)OC(C)C2)c(OC)c1 (centres undefined),-3.49%

row,Compound,inhibition (reported as % activation of signal)
1,COc1ccc(-n2c(SCC(=O)Nc3sc4c(c3C#N)CCCC4)nnc2-c2ccc(O)cc2)cc1,67.7% (active)
2,O=C(O)C(c1ccccc1)N1C(=O)/C(=C\c2ccc(-c3cccc(Cl)c3)o2)SC1=S (centres undefined),79.8% (active)
3,CCc1c(C)nc2c(-c3ccccc3)c(C)nn2c1Nc1ccc(NC(C)=O)cc1,-6.65%
4,CCc1nnc(NC(=O)c2cc(S(=O)(=O)N3CCN(CC)CC3)ccc2Cl)s1,1.36%
5,Cc1ccc(CNC(=O)CSc2nnc3c(n2)[nH]c2ccc(F)cc23)cc1,57.3% (active)
6,COc1ccc(S(=O)(=O)N2CCC(C(=O)NCCC(=O)NCCc3cccc(F)c3)CC2)cc1,2%
7,CC1(C(=O)NCc2ccc3c(c2)OCO3)CCN1CCc1ccccc1 (centres undefined),0.65%
8,CC1(C)CC(=O)C(C2c3ccccc3S(=O)(=O)c3ccccc32)C(=O)C1,1.21%
9,CCCNC(=O)c1cnc(-c2ccccc2)nc1-c1ccccc1,0.2%
10,Cc1[nH]c2ccccc2c1C(=O)COC(=O)c1c(-c2ccccc2)noc1C,-10.3%
11,O=C(CN1C(=O)/C(=C\c2ccccc2F)SC1=S)Nc1nc2ccccc2s1,-44.4%
12,CC(=O)Nc1ccc(S(=O)(=O)Nc2cc(C)cn(Cc3ccc(C)cc3)c2=O)cc1,-4.47%
13,CSc1ccccc1NC(=O)C(C)N1C(=O)c2ccccc2S1(=O)=O (centres undefined),-0.34%
14,COC(=O)COc1ccc2c(c1C)O/C(=C\c1ccco1)C2=O,-2.61%
15,CCOC(=O)c1c(NC(=O)CSc2nccc(=O)[nH]2)sc(C)c1C,0.32%
16,CC(=O)N1CCc2cc(Br)cc(S(=O)(=O)CCC(=O)Nc3c(C)n(C)n(-c4ccccc4)c3=O)c21,0.99%
17,CC(=O)c1ccc(NC(=O)c2ccc3c(Cl)c4c(nc3c2)CCCC4)cc1,76.2% (active)
18,CCOC1=C2[C@H]([C@H]3C(=O)N(c4ccccc4)C(=O)[C@H]3C1)[C@@H](c1ccccc1)N(S(=O)(=O)c1ccc(C)cc1)[C@H]2c1ccccc1,0.54%
19,Cc1ccccc1-n1cc(CNC(=O)CC2C(=O)NCCN2C/C=C/c2ccccc2)cn1 (centres undefined),68.2% (active)
20,CCOC(=O)c1c(C)[nH]c(C)c1C(=O)CSc1nc(N)cc(N)n1,-17.2%
21,C=CCCC(=O)Nc1nc(C)c(-c2csc(Nc3ccc(Cl)cc3)n2)s1,-14.7%
22,O=C(CN1CCOCC1)N/N=C/c1ccc(-c2ccc(Br)cc2)o1,-2.15%
23,Cc1ccc2oc(=O)c3cnn(CC(=O)N4CCN(c5ccccn5)CC4)c3c2c1,2.52%

row,Compound,inhibition (reported as % activation of signal)
1,CNc1ccc(SC#N)cc1,-16.1%
2,CCN1CCN(C(=O)N[C@@H](C(=O)N[C@@H]2C(=O)N3C(C(=O)O)=C(CSc4nnnn4C)CS[C@H]23)c2ccc(O)cc2)C(=O)C1=O,1.74%
3,C[C@@H]1CN([C@H](C)CO)C(=O)CCCn2cc(nn2)CO[C@H]1CN(C)S(C)(=O)=O,2.33%
4,COc1ccccc1-n1nnnc1S(=O)(=O)Cc1ccc(Cl)cc1,22%
5,CN1CCN(C(=O)c2ccccc2NC(=O)COc2ccccc2Cl)CC1,0.74%
6,COc1ccccc1CNS(=O)(=O)c1c(C)[nH]c(C)c1C(=O)N1CCCCC1,2.18%
7,CN(Cc1nc2ccc(F)cc2[nH]1)Cc1nc(CC2CC2)no1,52.1% (active)
8,Cc1nnc(SCC2=C(C(=O)O)N3C(=O)C(NC(=O)Cn4nc(C)c(Cl)c4C)C3SC2)s1 (centres undefined),2.36%
9,CC(NC(=S)NC1CCCCC1)C(c1ccccc1)N1CCOCC1 (centres undefined),1.12%
10,CN(CCOc1ccccc1)C(=O)c1cc(COc2c(F)cccc2F)on1,1.59%
11,Cc1ccc(C(C(=O)NCC2CCCO2)N(C(=O)c2snc(C(N)=O)c2N)c2ccc(C(C)C)cc2)o1 (centres undefined),0.65%
12,Cc1cc2c(cc1C)N1C(=O)c3cc4ccccc4cc3NC(=O)C1C(=O)N2 (centres undefined),40.5%
13,COc1ccc(C(=O)OCC(=O)Nc2cccc(C(C)=O)c2)cc1OC,70.9% (active)
14,CCCc1cc(=O)[nH]c(SCC(=O)Nc2sc3c(c2C#N)CCCC3)n1,-0.63%
15,CC1(Oc2cccc(F)c2)CCN(Cc2ccccc2OC(F)F)C1 (centres undefined),8.51%
16,O=C(NCc1cccs1)c1cc(-c2ccccn2)nc2ccc(Br)cc12,18.8%
17,CC(=O)N/C(=C/c1ccc(OC(F)F)cc1)C(=O)O,-1.65%
18,C=CCN1CCN(C(=O)CCCc2ccccc2)CC1,0.85%
19,O=C1N[C@@H](Cc2ccccc2)C(=O)N2[C@@H]3N(S(=O)(=O)c4ccc(F)cc4)c4ccccc4[C@]3(Br)C[C@@H]12,-4.71%
20,COc1ccc(CCc2nnc(CCC(=O)NCc3cnn(-c4ccccc4C)c3)o2)cc1,-0.69%

# From PubChem BioAssay AID588458 (Sanford-Burnham Center for Chemical Genomics, 2011)
